# Assay results from PubChem BioAssay (NCATS).
# Active and inactive are the calls of the source. Calls follow the shape of the dose curve; as a rule, active = well fitted curve in the direction sought with a large enough effect; inactive = no such curve, though single readings can be large or run the other way.
# Target: Alpha-galactosidase (Coffea arabica) (UniProt Q42656)
# Test: Counterscreen for Glucocerebrosidase Inhibitors: qHTS Assay for Coffee Bean alpha-Galactosidase at pH 5.9 (AID 998)
# Details: coffee bean alpha-galactosidase enzyme assay; series mostly up to 76.9 µM
# Summary of the method: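 Green coffee bean enzyme (2 nM) with 4-methylumbelliferyl alpha-D-galactopyranoside (80 uM) in 50 mM citric acid, 0.005% Tween-20, pH 5.9, 20 min at room temperature; compounds 0.7 nM–77 uM. Stopped at pH 10, fluorescence Ex365/Em440; Hill-fit AC50.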
# Alpha-galactosidase (Coffea arabica), sequence (Q42656 whole entry, looked up): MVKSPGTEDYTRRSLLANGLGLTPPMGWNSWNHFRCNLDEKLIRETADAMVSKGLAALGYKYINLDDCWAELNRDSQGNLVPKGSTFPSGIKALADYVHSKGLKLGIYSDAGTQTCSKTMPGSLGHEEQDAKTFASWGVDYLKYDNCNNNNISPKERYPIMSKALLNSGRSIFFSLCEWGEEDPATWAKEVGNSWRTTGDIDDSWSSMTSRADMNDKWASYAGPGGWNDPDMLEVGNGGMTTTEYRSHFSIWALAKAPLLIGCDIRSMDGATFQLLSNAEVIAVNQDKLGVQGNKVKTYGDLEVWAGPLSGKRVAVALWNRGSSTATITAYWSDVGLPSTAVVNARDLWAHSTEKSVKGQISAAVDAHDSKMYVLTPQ
row,SMILES,outcome
1,Cn1cnc([N+](=O)[O-])c1Sc1ncnc2nc[nH]c12,inactive
2,Cc1oncc1C(=O)Nc1ccc(C(F)(F)F)cc1,inactive
3,CCC1(c2ccccc2)C(=O)NCNC1=O,inactive
4,NS(=O)(=O)c1cc2c(cc1Cl)NC=NS2(=O)=O,inactive
5,CC(=O)Nc1nnc(S(N)(=O)=O)s1,inactive
6,CN(C)CCC[C@@]1(c2ccc(F)cc2)OCc2cc(C#N)ccc21,inactive
7,CN1CCC[C@@H]1CCO[C@](C)(c1ccccc1)c1ccc(Cl)cc1,inactive
8,O=C1NC(=O)C(c2ccccc2)(c2ccccc2)N1,inactive
9,CN(C)CC/C=C1\c2ccccc2COc2ccccc21,inactive
10,COc1cc(Cc2cnc(N)nc2N)cc(OC)c1OC,inactive
11,CC(=O)N[C@@H](CS)C(=O)O,inactive
12,NC12CC3CC(CC(C3)C1)C2,inactive
13,NNCCc1ccccc1,inactive
14,NNc1nncc2ccccc12,inactive
15,Nc1nc(N)c2nc(-c3ccccc3)c(N)nc2n1,inactive
16,CCOC(=O)N1CCC(=C2c3ccc(Cl)cc3CCc3cccnc32)CC1,inactive
17,Cn1ccc2cc3c(cc21)CCN3C(=O)Nc1cccnc1,inactive
18,CN1CCC(=C2c3ccccc3C=Cc3ccccc32)CC1,inactive

row,SMILES,outcome
1,NC(=O)OCC(COC(N)=O)c1ccccc1,inactive
2,NC(=O)NO,inactive
3,Nc1ncn([C@@H]2O[C@H](CO)[C@@H](O)[C@H]2O)c(=O)n1,inactive
4,OCCN1CCN(CCCN2c3ccccc3Sc3ccc(Cl)cc32)CC1,inactive
5,CNCCCC1c2ccccc2C=Cc2ccccc21,inactive
6,COC(=O)Nc1nc2ccc(C(=O)c3cccs3)cc2[nH]1,inactive
7,CCCC(CCC)C(=O)O,inactive
8,CC[N+](C)(C)c1cccc(O)c1,inactive
9,CC(=O)CCCCn1c(=O)c2c(ncn2C)n(C)c1=O,inactive
10,NC[C@H](O)c1ccc(O)c(O)c1,inactive
11,CCCNC(=O)NS(=O)(=O)c1ccc(Cl)cc1,inactive
12,C[C@](N)(Cc1ccc(O)c(O)c1)C(=O)O,inactive
13,COc1ccc(Cl)cc1C(=O)NCCc1ccc(S(=O)(=O)NC(=O)NC2CCCCC2)cc1,inactive
14,CCN(CC)C(=S)SSC(=S)N(CC)CC,inactive
15,O=C1c2c(O)ccc(O)c2C(=O)c2c(NCCNCCO)ccc(NCCNCCO)c21,inactive
16,N[C@@H]1CONC1=O,inactive
17,O=C(c1ccc(OCCN2CCCCC2)cc1)c1c(-c2ccc(O)cc2)sc2cc(O)ccc12,inactive
18,O=c1n(CCCN2CCN(c3cccc(Cl)c3)CC2)nc2ccccn12,inactive
